Test results published in PubChem BioAssay.
Measured potencies and affinities stand elsewhere. Activity calls are given as the source filed them. No cut-off is given here; in the data, nearly all actives have IC50 up to about 0.91 µM.

Biological target: Calcium-dependent protein kinase 4 (Plasmodium falciparum (isolate 3D7)) (UniProt Q8IBS5)
Experiment: PfCDPK4 kinase inhibitors, biochemical, TCAMS library (AID 1159588)
Conditions: recombinant PfCDPK4, Kinase-Glo ATP depletion luminescence

Sequence of Calcium-dependent protein kinase 4 (Plasmodium falciparum (isolate 3D7)) (Q8IBS5 whole entry, looked up): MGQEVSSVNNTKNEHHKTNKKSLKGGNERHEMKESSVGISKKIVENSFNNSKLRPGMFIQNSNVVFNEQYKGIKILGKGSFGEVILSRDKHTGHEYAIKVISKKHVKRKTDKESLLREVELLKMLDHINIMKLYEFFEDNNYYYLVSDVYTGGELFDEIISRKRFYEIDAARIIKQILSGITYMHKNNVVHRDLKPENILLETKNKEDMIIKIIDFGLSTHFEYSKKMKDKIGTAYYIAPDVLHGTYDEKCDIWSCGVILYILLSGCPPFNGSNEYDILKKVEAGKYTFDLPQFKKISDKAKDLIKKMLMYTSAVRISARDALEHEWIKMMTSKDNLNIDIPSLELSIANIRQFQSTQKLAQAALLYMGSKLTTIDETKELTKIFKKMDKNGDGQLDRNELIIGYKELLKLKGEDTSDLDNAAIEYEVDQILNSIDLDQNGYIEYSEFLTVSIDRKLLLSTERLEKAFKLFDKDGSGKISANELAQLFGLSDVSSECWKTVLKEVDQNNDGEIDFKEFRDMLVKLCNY

outcome, inactive:
O=C(NCCCCN1CCC(c2c[nH]c3ccc(-c4ccccc4)cc23)CC1)c1ccc(-c2ccccc2)cc1
O=C(CC1SC(N2N=C(c3cccs3)CC2c2ccccc2)=NC1=O)Nc1ccc(Cl)cc1 (stereo not given)
N#Cc1cccc(NC(=O)c2cccc(S(=O)(=O)NC3CCN(CC4CCCCC4)C3)c2)c1 (stereo not given)
CCOc1cc(C(C)C)ccc1N1CCN(CCCCNC(=O)c2ccc(NC(=O)c3ccc(Cl)cc3)cc2)CC1
COc1ccccc1-c1cccc2c(NC(=O)Nc3ccc4nccc(N5CCN(C)CC5)c4c3)ccnc12
C=C(C)Cn1cc(C2CCN(CCCCNC(=O)c3sc(-c4ccc(Cl)cc4Cl)nc3CO)CC2)c2ccccc21
O=[N+]([O-])c1cccc(NC(=S)N2CCCN(Cc3ccc(C(F)(F)F)cc3)CC2)c1
COc1ccc2nc(C)cc(NCc3cccc4ccccc34)c2c1
O=C(Nc1ccc(Oc2ccccc2)cc1)N(CCN1CCCC1)Cc1ccc(-c2ccc(CN3CCNCC3)cc2)cc1
CCN(CC)CCNc1nc(C=Cc2ccc(Cl)cc2)nc2cc3ccccc3cc12
O=C(N[C@@H](CC1CCCCC1)C(=O)NCCN1CCOCC1)c1ccc(O)c(-c2ccc(Cl)c(Cl)c2)c1
COC[C@H]1CCCN1Cc1ccc(-c2ccc(-c3nc4ccccc4[nH]3)s2)cc1
CN(C)CCOc1ccc(N2CCN(CCCCNC(=O)c3ccc(/C=C/c4cc(Cl)cc(Cl)c4)cc3)CC2)cc1
Cc1ccc(Cn2cnc3cc(C(=O)Nc4ccc(-c5ccc(CN(C)C)cc5)cc4)ccc3c2=O)o1
COc1cc2c(cc1N(C(C)C)S(=O)(=O)c1sc3ccc(Cl)cc3c1C)CCNCC2
Cc1cc(-c2c[nH]c3ncc(-c4cccc5ncccc45)cc23)ccc1C(=O)O
O=C(N[C@@H](Cc1ccccc1)[C@H](O)CNC1CCCc2ccccc21)c1cc(C2CCCC2)cc(N2CCCC2=O)c1 (stereo not given in full)
O=C(NC(CCCN1CCC2(CC1)OCc1ccccc12)c1ccc(Cl)c(Cl)c1)c1cc(C(F)(F)F)cc(C(F)(F)F)c1 (stereo not given)
CN(C(=O)/C=C/c1cc(C(F)(F)F)ccc1F)C1CCN(CCCCCNC(=O)/C=C/c2ccc(Cl)c(Cl)c2)CC1
Cc1[nH]c(C)c(-c2ccc(OCc3ccccc3C(F)(F)F)nc2)c(=O)c1Br
CCCCOC(=O)C1=C(C)NC2=C(C(=O)CC(c3ccc(OC)c(OC)c3)C2)C1c1ccc(O)cc1 (stereo not given)
Cc1ccc(C)c(Cn2ccc3nc(N)nc(N)c32)c1
CCOC(=O)c1ccc(NC(=O)N[C@@H](Cc2ccccc2)C(=O)NC2CCN(Cc3ccc(OCCCN(C)C)cc3)C2)cc1 (stereo not given in full)
COc1ccc(NC2=C(c3ccccc3)C(=O)c3ccccc32)cn1
NC(=NC1CC1)c1ccc2nc(CCCCCc3nc4ccc(C(N)=NC5CC5)cc4[nH]3)[nH]c2c1
CCNc1cc(C)nc(Nc2ccc(NC(=O)c3ccco3)cc2)n1
Cn1cncc1C(=O)Nc1cccc(-c2cccc(-c3nc4ccc(F)cc4[nH]3)c2)c1
Cc1ccccc1N1CCN(c2ccc(C(=O)Nc3ccccc3)cn2)CC1
CN(C)Cc1cc2c(O)c(Cc3ccccc3)ccc2o1
COc1ccc(-c2nc3c(N)nc(N)nc3nc2-c2ccccc2Cl)cc1 (tested in a mixture with another compound)
COc1ccccc1/C=C/C(=O)NCCC1CCN(CCCCCNC(=O)/C=C/c2ccc(Cl)c(Cl)c2)CC1
O=C(Nc1cccc(-c2cccc(-c3nc4ccc(F)cc4[nH]3)c2)c1)c1ccncc1
CC(C)CNC(=O)c1cncc(-c2ccc(CNC3Cc4ccccc4C3)cc2)c1
CC(C)n1cc2c(ccc3nc(N)nc(N)c32)n1
O=C(/C=C/c1ccc(Cl)c(Cl)c1)NCCCCCN1CCCC(CNC(=O)/C=C/c2ccccc2)C1 (stereo not given)
COc1cc2ncnc(Nc3ccc4nc(-c5ccccc5)[nH]c4c3)c2cc1OC
COC(=O)C(Cc1ccccc1)NC(=O)NC1CCN(c2ccnc(Nc3ccc(F)cc3)n2)C1 (stereo not given)
CCC[C@@H]([C@@H](Cc1ccc(C)s1)C(=O)N[C@@H](CNC(C)=O)C(=O)Nc1nccs1)N(O)C=O
N#Cc1ccc2c(c1)CCN(CCC1CCC(NC(=O)c3cc4cccc(Cl)c4[nH]3)CC1)CC2 (stereo not given)
CC(=O)c1cccc(NC(=O)NC2CCN(CCCCCNC(=O)/C=C/c3ccc(Cl)c(Cl)c3)CC2)c1
